MEX-5 binding – C. elegans MEX-5 TCR-2 RNA binding activity; Q9XUB2; MEX-5/FITC-TCR2 RNA binding, fluorescence polarization; stronger effect = lower value; activity score (negative = inhibition of binding), % at 10 µM; 0.38% of 300,000 active; AID 1832;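 active means inhibition past about -25% in most replicates, and total fluorescence under double the plate's negative control median, limit read from the data; inconclusive means replicates evenly split on the limit, or fluorescence at least double controls; inactive means too little inhibition in most replicates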;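 further: 0% = DMSO and -100% = 5 µM competing unlabeled TCR2 RNA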
V-ATPase pHluor – yeast V-ATPase proton transport regulation by pHLuorin. S. cerevisiae, pHLuorin cytosolic pH fluorescence. response, % at 10 µM. 0.37% of 350,000 active. AID 504577; in the data active means response mostly above about 7.3%, no sharp cut-off; inactive means mostly below about 5.4%; further: actives read high
VLA-4 inh – inhibition in a human VLA-4 binding assay; P13612; VLA-4 expressing cells, ligand binding flow cytometry; inhibition, % (about 7 µM as worked out from the volumes in the protocol); 0.2% of 330,000 active; AID 2557; in the data active means inhibition above about 50%
HTR2A ag – agonists of mouse serotonin 5-HT2A receptor (HTR2A) | CHO-K1 mHTR2A beta-arrestin complementation, luminescence; percent of 30 µM serotonin response | 0.66% of 360,000 active | AID 624169 | activation, % at 7.6 µM | P35363;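 active means activation above a run cutoff, the mean activation of all tested compounds plus 3 SD, cut at about 14% in these data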;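 further: 0% = plate median of compound wells and 100% = 30 µM serotonin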
JMJD2C inh – inhibitors of human GASC-1 (JMJD2C) demethylase | Q9H3R0 | GST-JMJD2C(1-420) H3K9me3 demethylation, DELFIA europium | inhibition, % at 2.35 µM | 0.069% of 330,000 active | AID 2099;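 active means more than half of a compound's replicate wells show inhibition beyond 50%, single wells judged on their own value; inconclusive means some, but no more than half, of replicates pass 50% inhibition; inactive means no replicate passes 50% inhibition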;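 further: signal counts dimethyl H3K9 product captured on neutravidin plate; 0% = median of DMSO wells and 100% = 0.3 times that DMSO median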
Target sequence (Q9H3R0 1-420 limits assumed): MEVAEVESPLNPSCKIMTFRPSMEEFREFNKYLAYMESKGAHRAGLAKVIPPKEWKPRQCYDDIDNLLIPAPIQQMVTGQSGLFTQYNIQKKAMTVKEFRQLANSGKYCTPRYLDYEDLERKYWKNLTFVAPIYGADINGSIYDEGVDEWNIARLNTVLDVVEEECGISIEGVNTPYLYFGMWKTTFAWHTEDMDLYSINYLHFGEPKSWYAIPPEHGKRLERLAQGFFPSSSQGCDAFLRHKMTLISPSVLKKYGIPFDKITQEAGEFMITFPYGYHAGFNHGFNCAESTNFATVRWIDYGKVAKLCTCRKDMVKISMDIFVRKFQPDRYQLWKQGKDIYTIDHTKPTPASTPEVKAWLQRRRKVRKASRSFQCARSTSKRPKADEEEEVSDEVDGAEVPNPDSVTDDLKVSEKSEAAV
Exocytosis inh – blocks lytic granule exocytosis; AID 651702; TALL-104 LAMP-1 surface exposure, flow cytometry; cells stimulated with thapsigargin and PMA; 0.66% of 360,000 active; inhibition, % at 10 µM;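 active means inhibition above about 55%, limit read from the data; inconclusive means no clear call, values can overlap the other calls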
MOR ag counter – counter-screen for mouse HTR2A agonists: human mu opioid receptor agonists; 5.3% of 2,300 active; U2OS OPRM1 beta-arrestin PathHunter, luminescence; DMSO 0%, DAMGO 9.3 µM 100%; activation, % at 9.3 µM; shares compounds with HTR2A ag;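 active means mean activation above the mean of DMSO-only wells plus 3 SD, cut at about 0.5% in these data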
m5-HT2A ag conf – confirmation of mouse HTR2A serotonin receptor agonists; shares compounds with HTR2A ag; CHO-K1 PathHunter beta-arrestin recruitment, luminescence; DMSO 0%, 30 µM serotonin 100%; activation, % at 7.6 µM; 19% of 2,300 active;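 active means mean activation across triplicates above the hit threshold derived in the original primary screen, cut at about 15% in these data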
Starred values were filed as active, the others as inactive; ? = inconclusive; · = no result given. Only some compounds are listed: those with a hit (about 2.2% of all), similar ones and a draw of the others.

SMILES	MEX-5 binding	V-ATPase pHluor	VLA-4 inh	HTR2A ag	JMJD2C inh	Exocytosis inh	MOR ag counter	m5-HT2A ag conf
O=C(c1ccc(OCc2cn3ccccc3n2)cc1)N1CCN(S(=O)(=O)c2ccccc2F)CC1	·	1.9	·	20.3*	·	0.8	-0.4	-2.4
O=C(NCc1ccccn1)C1CC(=O)N(C2CCCC2)C1 (stereo not given)	-1.0	-0.2	-7.7	19.8*	5.6	-2.7	-0.7	-4.2
Cc1csc2c(N3CCN(C(=O)Nc4ccccc4)CC3)ncnc12	-2.7	1.8	-5.2	21.2*	-13.3	7.1	-0.2	-1.3
CCOc1ccccc1OCCN1CCC(Cc2ccccc2)CC1	1.2	-4.5	11.1	-4.5	-0.2	4.1	·	·
Cc1ccccc1OCCn1ccnc1	0.8	0.6	5.3	-5.1	-3.4	-6.6	·	·
CC1(C(=O)N2CCCCC2)CCN1C(=O)C1(c2ccccc2)CC1 (stereo not given)	·	·	·	6.1	·	2.0	·	·
CN1CCN(c2nc(-c3ccccc3)ncc2S(=O)(=O)c2ccccc2)CC1	-1.1	0.7	19.4	37.6*	-12.4	-1.1	0.3	29.1*
COc1ccc(N2C(=O)NC(NC(=O)C(C)(C)C)(C(F)(F)F)C2=O)cc1 (stereo not given)	0.6	-3.1	12.9	-0.7	-0.3	-0.2	·	·
CCN(CC)C(=O)Nc1ccc(Br)cc1	0.0	-3.7	1.1	23.3*	10.6	0.4	-0.5	-2.7
COc1ccccc1CNC(=O)C1CCC1	1.5	-1.8	-0.4	15.3*	2.4	-1.0	-0.7	-2.9
Cc1c(-c2cccc(NC(=O)c3cccs3)c2)nc2ncccn12	-1.4	-1.1	6.6	15.4*	1.3	-0.6	-0.5	7.1
CC(=O)c1ccc(NC(=O)CCNS(=O)(=O)c2cccc3nonc23)cc1	-3.2	0.2	-0.3	36.1*	-8.2	-0.3	-0.7	-4.3
N#CCCn1cc(C=O)c(-c2cccs2)n1	1.0	4.4	18.3	1.6	-16.9	-1.5	·	·
O=C(CCN1N=C(c2ccccc2)CCC1=O)NC1CCCC1	0.0	2.5	-7.8	19.1*	-27.7	-1.8	-0.7	-3.0
CCOC(=O)C1=C(CS(=O)(=O)c2ccccc2)NC(=O)NC1c1ccccc1OCC (stereo not given)	-1.5	0.8	-12.4	17.2*	13.8	-3.9	-0.6	-1.2
COc1ccc(Cc2nnc(SCC(=O)Nc3ccccc3)[nH]c2=O)cc1	-0.5	-1.2	-12.5	-3.8	9.1	-5.8	·	·
CC(=O)N1CCN(C(=O)Cn2c(=O)oc3ccccc32)CC1	0.9	-1.6	-3.1	-1.5	0.0	-2.8	·	·
O=C(COC(=O)/C=C/c1ccc(C(F)(F)F)cc1)NCC1CCCCC1	-3.1	-0.7	3.7	25.2*	-3.4	-1.2	-0.6	-4.7
CCCS(=O)(=O)NC(=O)C1(C)CCN1C(=O)Cc1ccc(-c2ccccc2)cc1 (stereo not given)	·	·	·	17.5*	·	-6.1	-0.2	2.7
COc1ccc(/C=C2\SC(=N)N(c3nccs3)C2=O)cc1OC	-12.2	2.8	3.4	-6.4	-4.4	0.3	·	·
FC(F)Oc1ccc(NC(=S)NCc2nc3ccccc3[nH]2)cc1	3.8	2.0	-1.4	-2.6	-8.2	3.3	·	·
COCCNC(=O)C1CCCN(C(=O)c2cncc(Br)c2)CC1 (stereo not given)	·	·	·	7.4	·	4.8	·	·
CCn1nnc(NC(=O)Cc2ccc(Cl)cc2)n1	-0.1	-1.2	6.5	-0.6	1.1	1.1	·	·
CCc1nc2ccc(C(=O)NCc3ccc(OC)cc3)cn2c1N(CC)CCN(C)C	·	·	·	-2.5	·	5.0	·	·
Cc1csc2c(N3CCN(C(=S)Nc4ccc(F)cc4F)CC3)ncnc12	1.1	-6.1	29.9	33.6*	3.5	-11.2	-0.6	4.9
SMILES	MEX-5 binding	V-ATPase pHluor	VLA-4 inh	HTR2A ag	JMJD2C inh	Exocytosis inh	MOR ag counter	m5-HT2A ag conf
Cc1ccnc(NC(=O)c2cccc(S(=O)(=O)NCc3ccccc3)c2)c1	0.3	-1.7	-9.3	9.7	2.4	-5.3	·	·
Cc1cccc(NC(=O)CSc2nc3c([nH]c4ccccc43)c(=O)n2C)c1	-4.6	-1.4	9.4	0.1	10.2	18.6	·	·
CCn1c(C)c(C)c2cc(C(=O)NCCCN3CCCCC3C)ccc21 (stereo not given)	0.6	1.2	3.5	-13.9	4.2	-2.6	·	·
O=[N+]([O-])c1ccc(CNc2ccc(Cl)cc2)s1	-0.7	-1.8	-15.4	-6.0	-23.9	11.2	·	·
CCCc1cc(=O)[nH]c(SCC(=O)Nc2oc(C)c3c(C)n[nH]c(=O)c23)n1	-3.3	-1.4	19.8	8.0	42.0	1.0	·	·
O=C(Nc1cnc2ccccn2c1=O)c1ccc(F)cc1	0.0	-8.2	7.9	17.1*	-1.7	0.1	-0.6	-3.5
CCCS(=O)(=O)NC(=O)C1(C)CCCN(C(=O)c2cc(C)nn2C(C)(C)C)C1 (stereo not given)	·	·	·	7.9	·	-6.5	·	·
COc1cc(-c2ccc3sc(-c4ccsc4)c(C#CCO)c3c2)cc(OC)c1OC	·	5.9	24.8	18.2*	-1.6	-1.4	-0.3	2.9
COc1ccc(CCNC(=O)c2ccc(Cl)cc2)cc1OC	-5.4	-0.3	-7.8	6.3	-2.5	-0.9	·	·
OC(c1cccc(Cl)c1)c1nc(/C=C/c2ccccc2)cs1 (stereo not given)	·	·	·	14.8*	·	-2.6	-0.1	-5.0
CC1(C)CC(=O)C/C(=N\NC(=S)NCc2ccccc2)C1	-7.9	0.0	-5.1	16.5*	12.3	0.3	-0.6	-4.8
CCOC(=O)c1c(C)c(C(=O)NCc2cccs2)c(C)n1CC	0.6	-0.6	0.9	-0.9	-3.0	-4.0	·	·
COC(=O)c1ccc(CSc2ccc3nnc(-c4ccc(F)cc4)n3n2)o1	-2.1	1.9	-7.7	-3.7	-1.1	3.5	·	·
O=S(=O)(c1ccc(OCC(O)CN2CCN(c3ccccc3)CC2)cc1)N1CCOCC1 (stereo not given)	0.1	-6.3	14.3	18.5*	-0.8	-8.0	-0.6	83.2*
O=C(Nc1ccccn1)c1ccc(S(=O)(=O)N2CCCCCC2)cc1	-1.0	-6.7	0.2	14.8*	-2.4	-1.5	-0.5	-2.5
NC(=O)c1ccc[n+](Cc2ccc(-c3ccccc3)cc2)c1	-1.8	6.9	7.5	5.1	-25.3	-0.2	·	·
COc1ccccc1CNC(=O)COC(=O)Cc1ccc(Br)cc1	·	0.1	9.4	16.0*	5.4	-22.1	-0.6	-2.4
CC(C(=O)Nc1cccc(S(=O)(=O)N2CCOCC2)c1)N1CCN(C/C=C/c2ccccc2)CC1 (stereo not given)	-0.7	-3.4	-11.7	17.2*	-1.0	-1.7	-0.7	21.3*
COc1cc(C(=O)N/N=C(\C)c2ccc(NC(=O)Cc3ccccc3)cc2)ccc1O	·	0.4	-7.0	-5.3	-6.2	1.8	·	·

Source: PubChem BioAssay
